The source made the active and inactive calls.
How the values were obtained:
[1] = system: Human papillomavirus type 1a protein E7 (residues 44-93); test: small molecules binding HPV E7 44-93 – biochemical, small-molecule microarray, residues 44-93, 635 nm fluorescence, primary screen (AID 1108); details: fluorescence 635 nm, higher = more signal;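 further: E7 fragment applied at 1 µg/mL in TBST for 1 h at 4 C; score combines spot fluorescence with its signal to noise ratio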
[2] = hepatitis C replication reporter changes, two-sided – Huh7 cells, luciferase reporter, HCV replication inhibitor project, primary screen (AID 1109); details: Huh7 HCV replicon luciferase reporter, 48 h; higher = more signal;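 further: huh7 hepatoma cells harbouring a luciferase neomycin HCV replicon reporter; luciferase luminescence as measure of HCV replicon replication; test concentration not given here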
[3] = molecular target: Left-right determination factor 2 (Homo sapiens) (UniProt O00292); test: small molecules binding LEFTY2 protein – biochemical, small-molecule microarray, 635 nm fluorescence scan, primary screen (AID 1110); details: higher = more signal
Left-right determination factor 2 (Homo sapiens), sequence (O00292 whole entry, looked up): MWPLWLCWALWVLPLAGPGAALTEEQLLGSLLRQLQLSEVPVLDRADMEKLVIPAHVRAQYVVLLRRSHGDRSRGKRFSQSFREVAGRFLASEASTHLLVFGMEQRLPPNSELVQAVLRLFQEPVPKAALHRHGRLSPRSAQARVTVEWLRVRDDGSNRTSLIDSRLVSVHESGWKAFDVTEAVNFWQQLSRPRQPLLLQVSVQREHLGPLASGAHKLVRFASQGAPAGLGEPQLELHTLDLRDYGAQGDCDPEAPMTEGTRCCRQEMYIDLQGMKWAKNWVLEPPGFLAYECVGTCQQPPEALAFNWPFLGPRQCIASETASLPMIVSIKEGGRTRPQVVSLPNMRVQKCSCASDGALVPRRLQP

[4] = molecular target: Calmodulin-1 (Homo sapiens) (UniProt P0DP23); test: small molecules binding calmodulin-1 with EGTA – biochemical, small-molecule microarray, Cy5-labelled CALM1, profiling panel (AID 1111); details: Cy5-CALM1 binding fluorescence, higher = more signal;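 further: labelled calmodulin applied in Tris saline Tween buffer holding calcium plus EGTA and DTT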
[5] = molecular target: Calmodulin-1 (Homo sapiens) (UniProt P0DP23); test: small molecules binding Ca-loaded calmodulin-1 – biochemical, small-molecule microarray, Cy5-labelled CALM1, plus calcium, artefact control for SMM control-protein annotation, profiling panel (AID 1112); details: Cy5-CALM1 binding fluorescence, higher = more signal;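 further: score merges spot fluorescence with signal to noise from triplicate slides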
[6] = probe aWnt5a binding to arrayed compounds – biochemical, biotinylated probe, 635/667 nm fluorescence, primary screen (AID 1113); details: small-molecule microarray, higher = more signal;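 further: score merges 667 nm fluorescence intensity with signal-to-noise per printed feature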
[7] = probe aShh binding to arrayed compounds – biochemical, biotinylated probe, 635/667 nm fluorescence, primary screen (AID 1114); details: small-molecule microarray, higher = more signal;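 further: probe is biotin-labelled aShh protein from a stem cell growth factor screen; measures binding of labelled protein to compounds printed on the slide; score merges feature fluorescence at 667 nm with signal-to-noise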
[8] = probe aNog binding to arrayed compounds – biochemical, biotinylated probe, 635/667 nm fluorescence, primary screen (AID 1115); details: small-molecule microarray, higher = more signal;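 further: probe is biotinylated aNog protein used at 0.15 µg/mL for 1 h at 4 C; z-score combines 667 nm fluorescence of each spot with its signal to noise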
[9] = molecular target: Torsin-1A-interacting protein 1 (Homo sapiens) (UniProt Q5JTV8); test: compound microarray binding of lysate hLAP1 – cell lysate, small-molecule microarray, COS7 lysate, 635/667 nm fluorescence, primary screen (AID 1116); details: 635 nm fluorescence, higher = more signal
Torsin-1A-interacting protein 1 (Homo sapiens), sequence (Q5JTV8 whole entry, looked up): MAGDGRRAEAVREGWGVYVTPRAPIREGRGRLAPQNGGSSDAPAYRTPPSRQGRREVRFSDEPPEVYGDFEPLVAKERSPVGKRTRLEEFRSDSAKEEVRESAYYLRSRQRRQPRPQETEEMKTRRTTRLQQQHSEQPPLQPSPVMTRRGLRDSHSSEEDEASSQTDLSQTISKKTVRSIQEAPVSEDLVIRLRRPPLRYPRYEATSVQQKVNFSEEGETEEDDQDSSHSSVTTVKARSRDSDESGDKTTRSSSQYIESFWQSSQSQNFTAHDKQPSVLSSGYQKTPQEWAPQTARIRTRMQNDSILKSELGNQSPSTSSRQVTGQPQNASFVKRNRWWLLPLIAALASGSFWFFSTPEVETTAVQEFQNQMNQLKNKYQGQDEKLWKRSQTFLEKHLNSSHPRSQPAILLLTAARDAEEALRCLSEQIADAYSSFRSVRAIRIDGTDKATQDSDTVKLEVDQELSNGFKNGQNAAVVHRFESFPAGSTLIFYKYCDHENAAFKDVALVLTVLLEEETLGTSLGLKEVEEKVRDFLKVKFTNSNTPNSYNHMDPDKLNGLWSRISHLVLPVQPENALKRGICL

[10] = molecular target: Alpha-bungarotoxin (Bungarus multicinctus) (UniProt P60615); test: compounds binding labelled alpha-BTX control protein – biochemical, small-molecule microarray, Alexa647 label, 635/667 nm fluorescence, artefact control for SMM control protein annotation, profiling panel (AID 1117); details: alpha-BTX-A647 binding fluorescence, higher = more signal
Alpha-bungarotoxin (Bungarus multicinctus), sequence (P60615 whole entry, looked up): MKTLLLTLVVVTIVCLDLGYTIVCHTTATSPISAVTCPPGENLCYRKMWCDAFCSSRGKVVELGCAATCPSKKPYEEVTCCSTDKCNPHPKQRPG

Albumin (Bos taurus) = Albumin (Bos taurus) (UniProt P02769); test: compounds binding labelled BSA control protein – biochemical, small-molecule microarray, Alexa647 label, 635/667 nm fluorescence, artefact control for SMM control protein annotation, profiling panel (AID 1118); details: BSA-A647 binding, fluorescence 635 nm, higher = more signal;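 further: score merges 667 nm emission intensity and signal-to-noise per printed compound spot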
Albumin (Bos taurus), sequence (P02769 whole entry, looked up): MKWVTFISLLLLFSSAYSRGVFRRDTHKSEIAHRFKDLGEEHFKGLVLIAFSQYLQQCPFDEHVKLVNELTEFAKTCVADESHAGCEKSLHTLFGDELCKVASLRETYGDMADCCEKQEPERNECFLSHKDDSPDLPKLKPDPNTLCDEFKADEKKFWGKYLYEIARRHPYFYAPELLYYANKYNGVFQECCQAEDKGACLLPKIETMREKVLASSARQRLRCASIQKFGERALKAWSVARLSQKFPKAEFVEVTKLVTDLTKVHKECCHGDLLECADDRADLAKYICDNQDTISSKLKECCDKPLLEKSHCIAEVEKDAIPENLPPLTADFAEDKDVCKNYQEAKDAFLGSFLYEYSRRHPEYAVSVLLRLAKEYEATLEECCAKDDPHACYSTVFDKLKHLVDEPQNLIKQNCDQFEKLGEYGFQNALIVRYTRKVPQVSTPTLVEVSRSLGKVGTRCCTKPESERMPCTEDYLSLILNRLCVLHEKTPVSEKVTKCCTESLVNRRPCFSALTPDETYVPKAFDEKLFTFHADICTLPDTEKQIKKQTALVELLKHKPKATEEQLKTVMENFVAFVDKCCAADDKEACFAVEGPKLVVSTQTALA

[11] = probe aXIP binding to arrayed compounds – biochemical, NeuroSMM set, 635/667 nm fluorescence, primary screen (AID 1119); details: small-molecule microarray, higher = more signal, called active from +8 up or from −8 down;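 further: probe is the protein aXip251-270 applied at 1 µg/mL to compound-printed slides; binding of probe to printed compounds measured as 667 nm fluorescence plus signal to noise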
[12] = probe aNOTCH3 binding on compound microarray – biochemical, small-molecule microarray, 635/667 nm fluorescence, primary screen (AID 1120); details: higher = more signal;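 further: probe is a biotin-tagged antibody raised against NOTCH3 rather than NOTCH3 protein; score merges spot fluorescence near 667 nm with spot signal to noise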
[13] = probe aNOTCH2 binding on compound microarray – biochemical, small-molecule microarray, 635/667 nm fluorescence, primary screen (AID 1121); details: higher = more signal;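 further: score merges feature fluorescence read at 667 nm with its signal to noise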
[14] = molecular target: Carbonic anhydrase 2 (Homo sapiens) (UniProt P00918); test: compounds binding carbonic anhydrase 2 – biochemical, small-molecule microarray, Alexa647-labelled CAII, profiling panel (AID 1122); details: CAII-A647 binding fluorescence, higher = more signal
[15] = COS7 lysate on small-molecule microarray, probe aHis, 635 nm (AID 1123); details: COS7 cell lysate, fluorescence, higher = more signal;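 further: z-score combines 667nm fluorescence intensity with signal-to-noise per printed compound spot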
[16] = probe aLAP1 signal on lysate-treated microarray – cell lysate, small-molecule microarray, COS7 lysate, primary screen (AID 1124); details: probe aLAP1, fluorescence, higher = more signal;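 further: lysate comes from COS7 cells expressing LAP1 and is applied at 0.3 µg/mL; score merges spot fluorescence near 667 nm with signal-to-noise over triplicate slides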
Sam68 (KHDRBS1) = test: compounds binding KHDRBS1 protein – biochemical, small-molecule microarray, 635 nm fluorescence, primary screen (AID 1125); details: higher = more signal;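 further: score merges 667 nm channel intensity with signal to noise over triplicate slides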
[17] = system: Chordin-like protein 2 (CHRDL2); test: compounds binding chordin-like 2 – biochemical, small-molecule microarray, 635 nm fluorescence, primary screen (AID 1126); details: fluorescence 635 nm, higher = more signal;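 further: printed compound slides probed with Chrdl2 protein at 4 µg/mL for 1 h at 4 C; score merges 667 nm emission intensity with signal to noise over three replicate slides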
[18] = molecular target: Concanavalin-A (Canavalia ensiformis) (UniProt P02866); test: compounds binding concanavalin A lectin – biochemical, small-molecule microarray, Alexa647 label, 635 nm, artefact control for SMM control protein annotation, primary screen (AID 1127); details: ConA-A647 binding fluorescence, higher = more signal;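 further: z combines 667 nm emission intensity with signal-to-noise across three replicate slides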
Concanavalin-A (Canavalia ensiformis), sequence (P02866 whole entry, looked up): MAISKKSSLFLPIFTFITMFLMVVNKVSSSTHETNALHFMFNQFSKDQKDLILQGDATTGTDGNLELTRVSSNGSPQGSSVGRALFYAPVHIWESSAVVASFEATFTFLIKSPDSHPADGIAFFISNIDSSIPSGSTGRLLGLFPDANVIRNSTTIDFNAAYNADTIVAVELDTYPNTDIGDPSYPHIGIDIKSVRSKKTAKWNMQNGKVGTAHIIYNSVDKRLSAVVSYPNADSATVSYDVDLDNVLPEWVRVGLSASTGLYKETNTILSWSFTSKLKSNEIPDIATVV

| SMILES | composite z-score [1] | z-score [2] | composite z-score [3] | composite z-score [4] | composite z-score [5] | composite z-score [6] | composite z-score [7] | composite z-score [8] | composite z-score [9] | composite z-score [10] | composite z-score (Albumin (Bos taurus)) | composite Z-score [11] | composite z-score [12] | composite z-score [13] | composite z-score [14] | composite z-score [15] | composite z-score [16] | composite z-score (Sam68 (KHDRBS1)) | composite z-score [17] | composite z-score [18] |
| --- | --- | --- | --- | --- | --- | --- | --- | --- | --- | --- | --- | --- | --- | --- | --- | --- | --- | --- | --- | --- |
| COC(=O)[C@@]1(Cc2ccccc2)[C@H]2c3cc(C(=O)N(C)C)n(Cc4cc(C)n(C)n4)c3C[C@H]2CN1C(=O)c1ccccc1 | 1.02 | -0.995 | -0.279 | 1.8 | 0.908 | -0.319 | -0.465 | -0.199 | 3.2 | 0.285 | 1 | -0.138 (inactive) | 0.718 | 0.258 | 0.931 | 2.63 | 0.993 | 0.812 | -0.979 | 0.711 |
| C=CC(=C)C1=CCO[C@@H]1[C@H]1CCCN1S(=O)(=O)c1ccccc1[N+](=O)[O-] | -0.0291 | -1.4 | 0.867 | 0.397 | -0.112 | -0.101 | -0.0626 | -0.175 | 0.169 | 0.537 | 0.656 | 0.0499 (inactive) | 0.117 | -0.0926 | 0.481 | 0.158 | -0.262 | 0.471 | 1.04 | 1.1 |
| CC(C)C[C@@H]1NC(=O)[C@H]2C[C@@H](C(=O)NCCCCCCNC(=O)CS)[C@@H](c3cccc(OCCO)c3)N2C1=O | 1.41 | -0.117 | 1.45 | 0.83 | -0.587 | -0.001 | -0.282 | -0.152 | 1.95 | 1.17 | -0.641 | 0.156 (inactive) | 0.0493 | -0.132 | 0.338 | 1.68 | 0.995 | 1.22 | 1.41 | 1.17 |
| CCN(CC)c1ccc(N2CC=CC34O[C@@H]5/C=C\CCCOC(=O)C5[C@H]3C(=O)N(C(CO)C(C)C)[C@@H]4C2=O)cc1 (stereo not given in full) | -0.22 | -0.132 | -0.393 | -0.956 | -1.15 | -0.0758 | -0.221 | -0.164 | -0.0861 | -0.692 | -1.18 | 0.0855 (inactive) | -0.165 | -0.123 | 0.827 | -0.21 | -0.32 | -0.384 | -0.684 | -0.467 |
| COC(=O)c1ccc(C(O)C2C=CC3C(=O)N(C)C(=O)C3N2NC(=O)OC(C)(C)C)o1 (stereo not given) | 0.703 | -0.104 | 0.432 | 0.81 | -0.493 | 0.112 | -0.0904 | 0.672 | 2.02 | 0.977 | 0.538 | 1.02 (inactive) | 0.178 | 0.135 | 0.436 | 0.489 | 0.734 | 0.94 | -0.0987 | 0.494 |
| CN(C)CCCNC(=O)[C@@]1(Cc2ccccc2I)c2ccccc2C(=O)N(Cc2ccccc2C(F)(F)F)[C@H]1c1ccc(CO)cc1 | 0.973 | -3.4 | -1.2 | -0.327 | -0.149 | -0.176 | -0.138 | 0.612 | 0.283 | 0.376 | -0.212 | 0.179 (inactive) | -0.286 | -0.146 | 0.662 | 2.4 | 0.557 | 1.02 | -1.07 | -0.17 |
| CCOC(=O)C[C@H]1[C@H](OC(=O)c2ccc(C(=O)c3ccccc3)cc2)[C@@H](NC(=O)C2CCCCC2)c2cc(OCCCO)ccc2N1C(=O)c1ccccc1 | 1.34 | -2.27 | 0.239 | 0.541 | -0.0224 | -0.0346 | 0.0483 | -0.158 | 0.512 | 0.745 | 0.473 | 0.599 (inactive) | 0.369 | -0.132 | 0.159 | 1.54 | 0.297 | 1.31 | -0.047 | 0.799 |
| CCOC(=O)C[C@H]1[C@H](OC(=O)Cc2ccc3c(c2)OCO3)[C@@H](NC(=O)C2CCCCC2)c2cc(OCCCO)ccc2N1C(=O)Cc1ccc(OC)cc1 | 1.21 | -1.39 | 0.341 | 0.0855 | -0.629 | -0.001 | -0.0626 | -0.543 | -0.0511 | 0.199 | 0.343 | -0.145 (inactive) | 0.369 | -0.0993 | 0.231 | 0.557 | 0.366 | 1.15 | 0.107 | 0.343 |
| [N-]=[N+]=NCc1ccccc1[C@H]1OC(c2ccc(OCCCO)cc2)=N[C@@]1(CCS(=O)(=O)c1ccccc1)C(=O)N1CCOCC1 | 1.44 | -1.27 | 0.402 | 2.58 | 0.786 | 0.242 | 0.356 | 2.25 | 3.34 | 2.59 | 1.05 | 1.09 (inactive) | 0.515 | 0.268 | 0.819 | 3.05 | 0.362 | 1.3 | -0.584 | 1.11 |
| COC(=O)[C@@]1(Cc2ccc(F)cc2)[C@H]2c3cc(C(=O)N4CCCC4)n(Cc4cccc5ccccc45)c3C[C@H]2CN1C(=O)c1ccccc1 | 1.37 | -1.37 | -0.201 | 1.23 | 0.0721 | 0.0859 | 0.111 | 1.36 | 1.84 | 1.07 | 1.08 | -0.421 (inactive) | 0.535 | 0.173 | 0.533 | 3.22 | 0.513 | 1.07 | -0.411 | 0.405 |

Reference: PubChem BioAssay
